Screening data deposited in PubChem by Johns Hopkins Ion Channel Center.
A selection: hits, their analogues and other compounds. The true share with any hit is near 1.6%.
KCNQ2 enhance: KCNQ2 (rat) channel potentiation; CHO-K1 KCNQ2, FluxOR thallium flux fluorescence; stronger effect = higher value; AID 2239; B-score at 10 µM; O88943; hit rate 0.54% among 310,000;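 active = fluorescence ratio B-score at least 3 SD of library B-scores, with initial fluorescence B-score within 3 of them, cut at about 5.3 in these data; same plate scores as AID 2156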;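 also: B-score of peak minus minimum over baseline fluorescence ratio after K+ and Tl+ stimulus; positive B-score means potentiation of KCNQ2 with more thallium influx and brighter signal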
KCNQ2 inh: KCNQ2 (rat) channel inhibition; B-score at 10 µM; CHO-K1 KCNQ2, FluxOR thallium flux, 20 min; stronger effect = lower value; hit rate 1.1% among 310,000; AID 2156;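 active = fluorescence ratio B-score at most minus 3 library SDs, with starting brightness B-score within 2 library SDs, cut at about -5.5 in these data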
Active calls of the source: *; i = inactive; · = not tested or not shown.

SMILES	KCNQ2 enhance	KCNQ2 inh
COc1cc2c(cc1OC)C(c1ccccc1C(F)(F)F)CC(=O)N2 (configuration not stated)	1.16	i
Cc1ccc(C)c(C2NC(=O)c3ccccc3N2)c1 (configuration not stated)	-5.57	-5.57*
Clc1ccc(SCc2cn3ccsc3n2)cc1	·	i
CSCCC(NS(=O)(=O)c1ccc(C)cc1)C(=O)N1CCN(C(c2ccccc2)c2ccccc2)CC1 (configuration not stated)	·	i
COc1ccc(C2CC(c3c(-c4ccccc4)c4cc(Cl)ccc4[nH]c3=O)=NN2S(C)(=O)=O)cc1 (configuration not stated)	0.16	i
CC(C)[C@H](NC(=O)[C@H](Cc1ccccc1)n1c(=O)[nH]c2ccccc2c1=O)C(=O)N1CCC[C@@H]1C(=O)O	0.01	i
CC(C)(C)c1nnc(NC(=O)C2CC(=O)N(CCc3ccc(F)cc3)C2)s1 (configuration not stated)	0.97	i
C=CCN1C(=O)c2ccc(C(=O)OCC(=O)Nc3ccc(S(N)(=O)=O)cc3)cc2C1=O	0.11	i
Cc1onc(-c2ccccc2)c1C(=O)Nc1nc(-c2cc(F)ccc2F)cs1	·	i
Cc1cccn2c(/C=N/OCc3ccc(F)cc3)c(-c3ccc(Cl)cc3)nc12	-6.57	-6.57*
CC(C)c1ccccc1OCC(=O)Nc1cc(S(=O)(=O)N2CCOCC2)ccc1N1CCCC1	·	i
O=C(C1COc2ccccc2O1)N1CCN(c2ccccc2Cl)CC1 (configuration not stated)	-7.42	-7.42*
Cc1ccc(-c2nc3ccccc3c(=O)n2O)cc1	3.58	i
CC1CCCN(C(=O)C(Cc2ccccc2)n2cccc2)C1 (configuration not stated)	-6.45	-6.45*
Cc1c(Cl)cccc1NC(=O)C1Cc2ccccc2CN1C(=O)c1ccccc1 (configuration not stated)	-7.88	-7.88*
Cc1ccc(S(=O)(=O)Nc2c(O)ccc3ccccc23)cc1	2.44	i
O=C(c1nc2ccc(Cl)cn2c1CNCC[C@@H]1C[C@@H]2C=C[C@H]1C2)N1CCCCCCC1	-5.85	-5.85*
CCCCCCCCCCn1c2c(c(=N)c3c1CCC3)CCC2	32*	i
CCCCNC(=O)C(Sc1ccccc1)c1ccccc1 (configuration not stated)	·	i
CO/N=C/C(=N\Nc1cc(OC)cc(OC)c1)C(=O)c1ccccc1	-5.8	-5.8*
Cc1ccc(-n2cccc2C(=O)NS(=O)(=O)c2ccc(C)cc2)cc1	0.75	i
COc1ccccc1C(=O)NC(CCSC)C(=O)N1CCC(Cc2ccccc2)CC1 (configuration not stated)	-7.15	-7.15*
COc1ccccc1C(=O)NNC(=O)c1ccc(Cl)cc1	0.04	i
CC(C)(C)OC(=O)N1CC=C2C(C#N)=C(N)C(C#N)(C#N)C(c3cccs3)C2C1 (configuration not stated)	-6.19	-6.19*
CCc1ccc(C(=O)NNC(=O)c2cccc(N3C(=O)CCC3=O)c2)cc1	1.11	i
SMILES	KCNQ2 enhance	KCNQ2 inh
COc1ccc(-c2csc(NC(=S)NC(=O)c3cc4ccccc4o3)n2)cc1Br	2.82	i
CC1CCN(c2c([N+](=O)[O-])nn(-c3ccc4c(c3)OCCO4)[n+]2[O-])CC1	-5.58	-5.58*
CCOc1ccc(-c2cc(N3C(=O)Nc4ccccc4N3O)n[nH]2)cc1	0.35	i
CCC1=NN(C(=O)c2ccccc2Br)C(O)(c2ccc(Br)cc2)C1 (configuration not stated)	13.7*	i
CCc1ccc(-c2cn3c(n2)SCC3)cc1	·	i
Cc1ccc(S(=O)(=O)N2CCC(=O)N(C(COCc3ccc(C(F)(F)F)cc3)C(C)C)CC2)cc1 (configuration not stated)	·	i
O=C(NC(Cc1c[nH]c2ccccc12)C(=O)N/N=C/c1cccc2ccccc12)c1cccs1 (configuration not stated)	-8.1	-8.1*
NNC(=O)c1csc(-c2ncc(C(F)(F)F)cc2Cl)n1	·	i
CCOc1ccccc1NC(=O)c1ccccc1-c1nc(-c2ccccc2)no1	·	i
COc1ccc(C2Nc3ccccc3C(=O)N2Cc2ccco2)cc1COc1ccc([N+](=O)[O-])cc1 (configuration not stated)	-6.79	-6.79*
COc1ccc(CCNCc2c(OC)ccc3ccccc23)cc1OC	0.43	i
O=[N+]([O-])c1cccc(N(CC(O)CN2CCCCC2)S(=O)(=O)c2ccccc2)c1 (configuration not stated)	0.8	i
O=C(O)C1CCCN(S(=O)(=O)c2ccc3c(c2)OCCO3)C1 (configuration not stated)	0.61	i
Cc1ccc(S(=O)(=O)Cc2ccc(C(=O)N3CCN(c4cc(C)ccc4C)CC3)o2)cc1	0.55	i
CCOc1ccccc1C(=O)NC(C(=O)OCC(=O)Nc1nnc(-c2ccccc2)o1)C(C)C (configuration not stated)	·	i
CCC(=O)c1ccc(OCC(O)CN(CCc2ccccc2)Cc2ccccc2)cc1 (configuration not stated)	-7.56	-7.56*
COc1ccc(CNC(=O)c2csc(Cc3ccc(Cl)cc3)n2)cc1	·	i
COc1ccc(OC)c(C(=O)c2c(C)oc3cc([N+](=O)[O-])c(O)c([N+](=O)[O-])c23)c1	0.84	i
CCOc1ccccc1OCCC(=O)NNC(=O)Cn1nc(C)cc1C	·	i
O=C(OCc1ccc(F)cc1)c1ccc2ccccc2n1	·	i
COc1ccccc1N1CCN(C(=O)CSc2ccccc2)CC1	·	i
Cc1ccc(C)c(C(=O)CCC(=O)NCc2ccc(Cl)cc2)c1	-5.95	-5.95*
O=C(c1ccc(Cl)c(Cl)c1)N1CCC(=O)N(C(COCc2ccccc2)Cc2ccccc2)CC1 (configuration not stated)	-5.75	-5.75*
CCOc1ccc(-n2c(O)c(/C=N/NC(=O)C3COc4ccccc4O3)c3ccccc3c2=O)cc1 (configuration not stated)	·	i
Cc1ccc(CNC(=O)CN(c2ccc(Cl)cc2)S(C)(=O)=O)cc1	0.81	i
SMILES	KCNQ2 enhance	KCNQ2 inh
CCC(C)NC(=O)C1CCN(S(=O)(=O)c2ccc(Br)s2)CC1 (configuration not stated)	0.77	i
O=C(O)CCC(=O)N1CCN(c2cccc(Cl)c2)CC1	0.8	i
CCS(=O)(=O)N1Cc2ccccc2CC1C(=O)NCC12CC3CC(CC(C3)C1)C2 (configuration not stated)	-7.07	-7.07*
Cc1cccc(NCc2ccc(N(C)C)cc2)n1	0.02	i
Cc1nc(SCC(=O)N2CCOCC2)c2c(=O)n(C)c(=O)n(C)c2n1	1.09	i
O=C(NCc1cccc(Cl)c1)C1CCCN(c2ncnc3c2nc2n3CCCCC2)C1 (configuration not stated)	·	i
CCCCCC(=O)O[C@]1(C(C)=O)CC[C@H]2[C@@H]3CCC4=CC(=O)CC[C@]4(C)[C@H]3CC[C@@]21C	-7.16	-7.16*
COC(=O)c1nn(C23CC4CC(CC(C4)C2)C3)c2c1C(=O)N(c1ccc(Br)cc1)C2=O	-6.45	-6.45*
Cn1c(CC(=O)Nc2ccccc2)c(Sc2ccccc2)c2ccccc21	-6.15	-6.15*
CC(C)(C)c1ccc(C(=O)NNC(=O)c2cccc(Br)c2)cc1	0.8	i
Cc1c(N2C(=O)c3ccccc3C2(O)c2ccccc2)c(=O)n(-c2ccccc2)n1C (configuration not stated)	·	i
Oc1ccc(C=Nc2ccccc2-c2nc3ccccc3[nH]2)cc1	0.33	i
CC(=O)NC(Cc1c[nH]c2ccccc12)C(=O)OCC(=O)Nc1cc(C)on1 (configuration not stated)	0.63	i
COc1cc(OC)cc(C(=O)NCCCCNC(=O)c2cc(OC)cc(OC)c2)c1	0.22	i
